The source made the active and inactive calls. Rule for the calls: active = hit-call score of the fitted dose curve at least 0.9, where 1 is the maximum; inactive = score below 0.9.

Read-out in the first assay: not listed separately
The experiment in a line: BSK_BE3C_SRB: Viability Assessment in the BioMAP Diversity Plus: BE3C Assay (AID 2283028).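 For AC50: fitted both ways so AC50 may mark signal gain or loss versus DMSO.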 Particulars: primary human bronchial epithelial cells. The procedure, abridged: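 Cytotoxicity read-out: SRB (0.1%) staining of TCA-fixed (10%) human lung bronchial epithelial cells, absorbance 560 nm, 24 h post-dosing. Curves fitted both directions relative to DMSO.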
Regarding `O=C(O)C1(c2ccc3c(c2)OC[C@H](Cc2ccc(-c4ccccc4)cc2)[C@H]3O)CCCC1`, the AC50 – broadly, the midpoint of the concentration-response curve, whichever way the signal moves – is 26.2 µM (active).

As for `N#Cc1cccnc1`, the outcome was inactive.

In the case of `Cc1cc(Cl)ccc1OC(C)C(=O)O` (stereo not given), the outcome was inactive.

`O=C(CCl)NCO`: the outcome was inactive.

In the case of `Nc1c(Oc2ccccc2)cc(O)c2c1C(=O)c1ccccc1C2=O`, the outcome was inactive.

Consider `Oc1cc(Cl)c(Cl)cc1Cl`, for which the outcome was inactive.

Take `C[C@]12CC[C@@H](O)C[C@@H]1CC[C@@H]1[C@@H]2CC[C@]2(C)C(=O)CC[C@@H]12`: the result was inactive.

Turning to `CCC(C)(C#N)N=NC(C)(C#N)CC` (stereo not given), the outcome was inactive.

With `NC(=O)CCl`, the result was inactive.

Take `CCCCN(CCCC)C(=S)[S-].CCCCN(CCCC)C(=S)[S-].[Ni+2]`: the outcome was inactive.

For the compound `CCCCOC(=O)COC(=O)c1ccccc1C(=O)OCCCC`, the outcome was inactive.

As to `CCCCCCCCCCCCc1cccc(S(=O)(=O)O)c1`, the half-maximal activity concentration (AC50) is 26.9 µM (active).

Regarding `O=C(N[C@H]1CN2CCC1CC2)c1ccc2c(c1)OCCO2`, the outcome was inactive.

With `Clc1cccc(Cl)c1Cl`, the outcome was inactive.

Take `Cc1cccc(OP(=O)(Oc2cccc(C)c2)Oc2cccc(C)c2)c1`: the result was inactive.

As for `c1ccc2sc(SNC3CCCCC3)nc2c1`, the outcome was inactive.

On to `OCCCCO`, for which the outcome was inactive.

Consider `CC(C)O.CC(C)O.OCCN(CCO)CCO.OCCN(CCO)CCO.[Ti]`, for which the outcome was inactive.

Take `Clc1cccc(Cl)c1`: the result was inactive.

`CC(C)N(C(=O)CCl)c1ccccc1`: the AC50 was 29.9 µM (active).

With `Nc1ccc(N)cc1`, the outcome was inactive.

On to `Oc1cccc(-c2ccccc2)c1`, for which the result was inactive.

On to `COCC(=O)N(c1c(C)cccc1C)[C@H](C)C(=O)OC`, for which the outcome was inactive.

Consider `O=C1C=CC(=O)c2ccccc21`, for which the AC50 is 3.8 µM (active).

In the case of `Cc1cc(Cl)ccc1N`, the outcome was inactive.

Regarding `O=C(Cc1ccccc1)OCCc1ccccc1`, the outcome was inactive.

Take `O=c1oc2ccccc2c(O)c1C(CC(O)c1ccc(-c2ccc(Br)cc2)cc1)c1ccccc1` (stereo not given): the half-maximal activity concentration (AC50) is 5.05 µM (active).

Consider `Oc1ccc(Cc2ccc(O)cc2)cc1`, for which the result was inactive.

On to `Cc1c([N+](=O)[O-])c(C)c([N+](=O)[O-])c(C(C)(C)C)c1[N+](=O)[O-]`, for which the result was inactive.

For the compound `CC(C)(COCC1CO1)COCC1CO1` (stereo not given), the outcome was inactive.

As to `CCOC(=O)CC(=O)CCl`, the result was inactive.

Consider `CCCCCCCCCCCCN(C)C`, for which the result was inactive.

As for `CCOP(=S)(OCC)SCS(=O)(=O)C(C)(C)C`, the outcome was inactive.

Read-out in another assay: Thrombomodulin, THBD (gene 7056)
The experiment in a line: BSK_3C_Thrombomodulin: BioMAP Diversity Plus: 3C Assay for Thrombomodulin Biomarker Activity (AID 2283029). The settings on record: primary human endothelial cells (HUVEC); actives raise or lower the signal. A digest of the protocol:
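ELISA measurement of thrombomodulin on HUVEC surface 24 h after chemical dosing; activity fitted in both directions relative to DMSO vehicle.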
With `O=C(O)C1(c2ccc3c(c2)OC[C@H](Cc2ccc(-c4ccccc4)cc2)[C@H]3O)CCCC1`, the outcome was inactive.

Regarding `N#Cc1cccnc1`, the outcome was inactive.

With `Cc1cc(Cl)ccc1OC(C)C(=O)O` (stereo not given), the outcome was inactive.

Regarding `O=C(CCl)NCO`, the result was inactive.

For the compound `Nc1c(Oc2ccccc2)cc(O)c2c1C(=O)c1ccccc1C2=O`, the outcome was inactive.

Consider `Oc1cc(Cl)c(Cl)cc1Cl`, for which the result was inactive.

On to `C[C@]12CC[C@@H](O)C[C@@H]1CC[C@@H]1[C@@H]2CC[C@]2(C)C(=O)CC[C@@H]12`, for which the outcome was inactive.

`CCC(C)(C#N)N=NC(C)(C#N)CC` (stereo not given): the outcome was inactive.

For `NC(=O)CCl`, the result was inactive.

As for `CCCCN(CCCC)C(=S)[S-].CCCCN(CCCC)C(=S)[S-].[Ni+2]`, the result was inactive.

Regarding `CCCCOC(=O)COC(=O)c1ccccc1C(=O)OCCCC`, the outcome was inactive.

In the case of `CCCCCCCCCCCCc1cccc(S(=O)(=O)O)c1`, the outcome was inactive.

Consider `O=C(N[C@H]1CN2CCC1CC2)c1ccc2c(c1)OCCO2`, for which the outcome was inactive.

For the compound `Clc1cccc(Cl)c1Cl`, the result was inactive.

For the compound `Cc1cccc(OP(=O)(Oc2cccc(C)c2)Oc2cccc(C)c2)c1`, the AC50 was 140 nM (active).

As to `c1ccc2sc(SNC3CCCCC3)nc2c1`, the result was inactive.

With `OCCCCO`, the result was inactive.

On to `CC(C)O.CC(C)O.OCCN(CCO)CCO.OCCN(CCO)CCO.[Ti]`, for which the result was inactive.

On to `Oc1c(Br)cc(Br)cc1Br`, for which the outcome was inactive.

In the case of `Clc1cccc(Cl)c1`, the outcome was inactive.

`CC(C)N(C(=O)CCl)c1ccccc1`: the outcome was inactive.

As for `Nc1ccc(N)cc1`, the outcome was inactive.

Turning to `Oc1cccc(-c2ccccc2)c1`, the result was inactive.

On to `O=C1C=CC(=O)c2ccccc21`, for which the result was inactive.

On to `Cc1cc(Cl)ccc1N`, for which the outcome was inactive.

On to `O=C(Cc1ccccc1)OCCc1ccccc1`, for which the result was inactive.

Regarding `O=c1oc2ccccc2c(O)c1C(CC(O)c1ccc(-c2ccc(Br)cc2)cc1)c1ccccc1` (stereo not given), the outcome was inactive.

As to `Oc1ccc(Cc2ccc(O)cc2)cc1`, the outcome was inactive.

Consider `Cc1c([N+](=O)[O-])c(C)c([N+](=O)[O-])c(C(C)(C)C)c1[N+](=O)[O-]`, for which the result was inactive.

As for `CC(C)(COCC1CO1)COCC1CO1` (stereo not given), the result was inactive.

With `CCOC(=O)CC(=O)CCl`, the concentration at half-maximal activity (AC50) is 4350 nM (active).

Regarding `CCCCCCCCCCCCN(C)C`, the outcome was inactive.

As for `CCOP(=S)(OCC)SCS(=O)(=O)C(C)(C)C`, the outcome was inactive.

Read-out in the next assay: Urokinase-type plasminogen activator receptor (uPAR), PLAUR (gene 5329)
The experiment in a line: BSK_4H_uPAR: BioMAP Diversity Plus: 4H Assay for Urokinase-type plasminogen activator receptor (uPAR) Biomarker Activity (AID 2283030). The settings on record: primary human endothelial cells (HUVEC); actives raise or lower the signal. A digest of the protocol: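 uPAR level read by ELISA on HUVEC cultures (BioMAP 4H) 24 h post-dosing, analyzed for gain or loss relative to DMSO. Parallel SRB staining assessed overt cytotoxicity.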
As to `O=C(O)C1(c2ccc3c(c2)OC[C@H](Cc2ccc(-c4ccccc4)cc2)[C@H]3O)CCCC1`, the result was inactive.

`N#Cc1cccnc1`: the result was inactive.

As for `Cc1cc(Cl)ccc1OC(C)C(=O)O` (stereo not given), the outcome was inactive.

As for `O=C(CCl)NCO`, the outcome was inactive.

`Nc1c(Oc2ccccc2)cc(O)c2c1C(=O)c1ccccc1C2=O`: the result was inactive.

With `Oc1cc(Cl)c(Cl)cc1Cl`, the AC50 was 27.4 µM (active).

As for `C[C@]12CC[C@@H](O)C[C@@H]1CC[C@@H]1[C@@H]2CC[C@]2(C)C(=O)CC[C@@H]12`, the outcome was inactive.

Turning to `CCC(C)(C#N)N=NC(C)(C#N)CC` (stereo not given), the result was inactive.

For the compound `NC(=O)CCl`, the outcome was inactive.

On to `CCCCN(CCCC)C(=S)[S-].CCCCN(CCCC)C(=S)[S-].[Ni+2]`, for which the result was inactive.

For `CCCCOC(=O)COC(=O)c1ccccc1C(=O)OCCCC`, the result was inactive.

As for `CCCCCCCCCCCCc1cccc(S(=O)(=O)O)c1`, the result was inactive.

Consider `O=C(N[C@H]1CN2CCC1CC2)c1ccc2c(c1)OCCO2`, for which the outcome was inactive.

Regarding `Clc1cccc(Cl)c1Cl`, the result was inactive.

As to `Cc1cccc(OP(=O)(Oc2cccc(C)c2)Oc2cccc(C)c2)c1`, the result was inactive.

Regarding `c1ccc2sc(SNC3CCCCC3)nc2c1`, the result was inactive.

Consider `OCCCCO`, for which the result was inactive.

Regarding `CC(C)O.CC(C)O.OCCN(CCO)CCO.OCCN(CCO)CCO.[Ti]`, the outcome was inactive.

Consider `Oc1c(Br)cc(Br)cc1Br`, for which the outcome was inactive.

`Clc1cccc(Cl)c1`: the result was inactive.

With `CC(C)N(C(=O)CCl)c1ccccc1`, the AC50 was 35.1 µM (active).

On to `Nc1ccc(N)cc1`, for which the result was inactive.

Take `Oc1cccc(-c2ccccc2)c1`: the outcome was inactive.

Take `COCC(=O)N(c1c(C)cccc1C)[C@H](C)C(=O)OC`: the outcome was inactive.

`O=C1C=CC(=O)c2ccccc21`: the AC50 is 1.99 µM (active).

With `Cc1cc(Cl)ccc1N`, the outcome was inactive.

For the compound `O=C(Cc1ccccc1)OCCc1ccccc1`, the outcome was inactive.

Turning to `O=c1oc2ccccc2c(O)c1C(CC(O)c1ccc(-c2ccc(Br)cc2)cc1)c1ccccc1` (stereo not given), the AC50 is 6.9 µM (active).

For the compound `Oc1ccc(Cc2ccc(O)cc2)cc1`, the outcome was inactive.

Consider `Cc1c([N+](=O)[O-])c(C)c([N+](=O)[O-])c(C(C)(C)C)c1[N+](=O)[O-]`, for which the outcome was inactive.

For `CC(C)(COCC1CO1)COCC1CO1` (stereo not given), the outcome was inactive.

Turning to `CCOC(=O)CC(=O)CCl`, the result was inactive.

For the compound `CCCCCCCCCCCCN(C)C`, the result was inactive.

For `CCOP(=S)(OCC)SCS(=O)(=O)C(C)(C)C`, the result was inactive.

The values above are taken from PubChem BioAssay (EPA / NIEHS).
